Many of the other results were omitted from the sample, so hits are more common in it than they were.
Pf Dd2 growth = Plasmodium falciparum Dd2 growth inhibition | P. falciparum Dd2 growth, SYBR Green, 72 h | Potency, µM (series often up to 28.9 µM), actives largely listed as inhibitors | 120,000 tested, 4.3% active | AID 1347417; active = well fitted inhibition curve with a large enough effect; also: nearly all actives have a fitted effect of over 65% in size
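Readout: SYBR Green fluorescence, 485 nm excitation, 535 nm emission, after ~16 h lysis at 37C. Before that, Dd2-infected red cells (2.5% hematocrit) grew 72 h with compound, 29 uM top final concentration.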
Hits are given with their value; i = inactive; [ ] = dose if it differs, or a comment.

SMILES	Pf Dd2 growth
COCC(=O)N1CCc2nc(-c3ccccc3)nc(-c3ccc(OC)cc3)c2C1	i
CCOC(=O)c1ccc(NC(=O)Cn2cccc2-c2nc(-c3ccc(OC)c(F)c3)no2)cc1	i
COCC(=O)NC[C@H]1O[C@H](Cc2cc(-c3ccc(F)cc3)on2)CC[C@@H]1O	14µM
O=c1n(Cc2ccccc2Cl)nc2n1CCCCC2	i
CC(=O)N1CCc2c(sc3c2c(=O)n(-c2cccc(Cl)c2C)c(=O)n3Cc2ccccc2C)C1	8.9µM
COc1ccc(-c2cc(N3CCCC(NC(=O)c4cccc(Br)c4)C3)n[nH]2)cc1 (centres undefined)	10µM
O=C(Cn1ncc2c3ccccc3n(Cc3ccccc3)c2c1=O)N1CCCCCC1	i
CC1=NS(=O)(=O)N(Cc2ccccc2)C=C1C(=O)OCc1noc(-c2ccccc2C)n1	i
NC(=O)C1CCN(C(=O)c2ccc3c(c2)N(Cc2cccc(Cl)c2)C(=O)c2ccccc2S3=O)CC1 (centres undefined)	i
NCCN1C(=O)CO[C@H](c2ccc(NC(=O)NCc3ccccc3)cc2)[C@H]1CO	i
CNC(=O)[C@@H]1CN(C(=O)c2cc(C3CC3)[nH]n2)C[C@H]1c1nc(COC)no1	i
CC(C)Oc1ccc(CNC(=O)CCC2CCN(C(=O)c3ccccc3)CC2)cc1	i
O=C(NCCc1noc(C2CC2)n1)c1ccco1	i
COCCOCc1nc(C2CCCN2C(=O)Nc2ccc(F)cc2F)no1 (centres undefined)	i
CCCc1ccc2oc(C(=O)N(C)CCC3CCCCO3)c(C)c2c1 (centres undefined)	10µM
Cc1ccc(C)c(OCC(=O)c2ccc3c(c2)N(CCCC(=O)NCC2CC2)C(=O)CO3)c1	i
O=C(C1CC1)N1CC(Oc2ccccc2-c2nc(-c3cnccn3)no2)C1	7.94µM
CCN(CC)C(=O)C1CCN(c2nnc(C)c3c(C)n(-c4ccc(Cl)cc4)nc23)CC1	i[5.79 µM]
O=C(NCCN1CCCCC1)c1ccc(Cn2c(SCc3cccc(F)c3)nc3cccnc32)cc1	7.9µM
O=C(c1ccc(Cl)nc1)N1CCC2(CC1)CC(=O)N(c1ccccc1)c1ccccc1O2	i
O=C(NC1CC1)c1ccccc1OC1CN(Cc2ccc(F)c(F)c2)C1	i
CCc1ccc(CN2CCC3(CCC(=O)N(Cc4cnc(C)cn4)C3)CC2)o1	i
O=C(Nc1cc(Cl)ccc1Cl)c1ccc2c(c1)N(Cc1cccc(Cl)c1)C(=O)c1ccccc1S2=O (centres undefined)	4µM
Cc1cccc(CNC(=O)C2(c3ccc(NS(C)(=O)=O)cc3)CCCCC2)c1	i
CC(C)=CCC1(CO)CCCN(Cc2[nH]c3ccc(F)cc3c2C)C1 (centres undefined)	2.2µM
SMILES	Pf Dd2 growth
CCn1nc(C)c(CNC(=O)CCC[C@@H]2[C@H]3CCCN4CCC[C@@H](CN2C)[C@@H]34)c1C	i
O=C(NCC1CCOCC1)C1c2ccccc2C(=O)N(C2CCCCC2)C12CCCCC2 (centres undefined)	i
O=C(CCC1CCN(S(=O)(=O)c2cccc(F)c2)CC1)NCc1ccncc1	i
COc1ccc(S(=O)(=O)N(CC(=O)N2CCc3ccccc3C2)c2ccc(C)cc2)cc1	i
O=C(N[C@H]1[C@H](O)[C@H](O)C[C@@H]1c1ccc(C(F)(F)F)nc1)c1nc2ccccc2s1	i
O=C1COCCN1C1CCN(Cc2ccsc2)CC1	i
O=C([C@@H]1C[C@@H](O)[C@H](O)[C@@H]2NC(=S)N(c3ccc(F)cc3)[C@@H]21)N1CCCCC1	i
Cc1nc(N(C)Cc2cccc(-c3nn[nH]n3)c2)c2cnn(C)c2n1	i
O[C@H]1CC[C@@H](Cc2cc(-c3ccc(F)cc3)on2)O[C@@H]1CNC1CCNCC1	i
COCCCNC(=O)C1(C)CN(Cc2ccccc2)Cc2ccc(NCC(C)C)nc21 (centres undefined)	i
Cc1cn2nc(C(=O)NCCCc3ccccc3)cc2c(N2CCCC2)n1	i
O=C(NCC1CC1)c1cccc(OC2CN(C3CCSCC3)C2)c1	i
COc1ccccc1NC(=O)CN1CC2CC(C1)[C@H]1CCCC(=O)N1C2 (some centres undefined)	i
O=C(Nc1ccc(Oc2ccccc2F)cc1)C1CCCCN1C(=O)c1cccnc1 (centres undefined)	i
COc1ccc2[nH]c3c(c2c1)CCN(C)C31CCN(C(=O)C2CCC2)CC1	i
Cc1ccc(NC(=O)Cn2c(C)cc3nc4n(c(=O)c32)CCCCC4)c(C)c1	i
COCCO[C@H]1C(=O)N(C2CCN(C(=O)c3ccccn3)CC2)[C@H]1c1ccncc1	i
Cc1cccc(C(=O)N2CC(Oc3ccc(-c4nc(-c5ccccc5)no4)cc3)C2)c1	i[5.79 µM]
CC(C)CCCC(=O)N1C[C@@H](C(=O)O)C[C@@H](C(=O)NCc2ccncc2)C1	i
Cc1noc(C)c1[S+](=O)([O-])N1CCC(N2CCNC2=O)CC1	i
CC(C)NC(=O)CC[C@@H]1CNC(=O)[C@@H]2C[C@H](NCc3cccc(Cl)c3)CN12	i
CCCCS(=O)(=O)c1oc(-c2ccc(F)cc2)nc1S(=O)(=O)c1ccccc1	i
COc1ccc(CNCCC(c2ccc(C)cc2)c2ccco2)cc1 (centres undefined)	12.6µM
COc1ccccc1-n1cc(C(=O)NCc2cc3n(n2)CCNC3)cn1	i
O=C(O)CCC(=O)N1C[C@@H]2OCC(=O)N(Cc3ccc(F)cc3)[C@@H]2C1	i
SMILES	Pf Dd2 growth
CC(Oc1ccc2ccccc2c1)C(=O)N(C)Cc1ccc2nsnc2c1 (centres undefined)	i
CC(C)CNc1ccc2c(n1)C(C)(C(=O)Nc1ccncc1)CN(Cc1ccccc1)C2 (centres undefined)	2.24µM
CCN(CC)C(=O)N1CCC(Oc2ccc(-c3noc(COC)n3)cc2)C1 (centres undefined)	i[5.79 µM]
O=C(C1CCC1)N1CCc2nn(Cc3ccccc3)c(=O)n2CC1	i
COc1ccc(CC(=O)N2CCCN(C)C3(CCN(C)CC3)C2)cc1OC	i
Cn1cc(CN2CC[C@@H](c3ccc4c(c3)OCO4)[C@H](O)C2)c2ccccc21	8.9µM
O=C(Nc1ccc(F)cc1)N[C@H]1[C@H](O)[C@@H](N2CCN(c3ccccc3)CC2)[C@@H]2OC[C@H]1O2	i
CC(=O)c1ccc(NC(=O)Cn2cccc2-c2nc(-c3ccc4c(c3)OCO4)no2)cc1	i
COCCN1C(=O)c2ccccc2C(C(=O)Nc2cc(OC)cc(OC)c2)C12CCCC2 (centres undefined)	11.2µM
COc1cccc(CNC(=O)Cn2ccn3nc4c(c3c2=O)CCCC4)c1OC	i
CN(CC1(C)CCOCC1)C(=O)c1ccnn1C	i
O=C(NC(Cc1ccncc1)C1CC(O)C1)c1cccc(N2CCNC2=O)c1 (centres undefined)	i
Cc1ccc(C)c(S(=O)(=O)c2nnn3c2nc(Nc2ccc(F)c(Cl)c2)c2sccc23)c1	12.6µM
O=C(CC(c1ccccc1)c1ccccc1F)NCc1cccnc1 (centres undefined)	i
O=C(c1ccc2c(c1)N(Cc1cccc(Cl)c1)C(=O)c1ccccc1S2(=O)=O)N1CCCCCC1	i
N#Cc1ccc(S(=O)(=O)N2CCC(Cc3nc(-c4ccncc4)n[nH]3)C2)cc1 (centres undefined)	i
COC(=O)CSc1nnc2n(-c3ccccc3)c(=O)c3c4c(sc3n12)COC(C(C)C)C4 (centres undefined)	i
CN(C)CCNC(=O)c1cc2cn(C3CC3)cc2s1	i
C=CCN1CCN(C(=O)CCC[C@@H]2[C@H]3CCCN4CCC[C@@H](CN2C(=O)c2ccccc2)[C@@H]34)CC1	10µM
O=C(CSC1=Nc2ccccc2C2=NC(CC(=O)NC3CCCCC3)C(=O)N12)Nc1ccc(F)cc1 (centres undefined)	i
CCc1ccccc1NC(=O)N1CCC2(CC1)C(=O)N(CC(=O)N(C)C)CN2c1ccccc1	i

From PubChem BioAssay
